Whole data set: some 68,000 sequences, median “fluorescence intensity (a.u.)” near 9,100, cut for the highest 2% near 16,000. This is one part of a sample in which the highest values are shown more often than they occur.

The target of this assay is OsWRKY34 (Oryza sativa, UniProt Q0JBA9 1-250). Put plainly: protein-binding microarray (RPBM); PBS, 2% BSA, 51.3 ng/ul salmon testes DNA, 50 uM zinc acetate, 200 nM TF, 25 C, 1 h; high values mean tight binding. As to conditions: protein: recombinant; tags: N-terminal polyhistidine and DsRed monomer fusion (pET32a); label: CyDye5-dUTP incorporated in the synthesized complementary strand; 3' TTTTT single-stranded linker to array surface; dsDNA, one strand shown. The method in brief: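 In PBS with 2% BSA, salmon testes DNA and 50 µM zinc acetate, 200 nM protein was incubated on a custom Agilent array at 25 °C for 1 h and then washed off. The array had been made double-stranded by primer extension with Cy5-dUTP and blocked with 2% BSA. The proteins were transcription factors fused N-terminally to polyhistidine and DsRed, expressed in E. coli BL21-CodonPlus and purified on Ni–NTA. The binding signal is per-feature fluorescence intensity (arbitrary units) from an Axon 4000B scanner.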
Chain of OsWRKY34 (Q0JBA9 entry or part of it): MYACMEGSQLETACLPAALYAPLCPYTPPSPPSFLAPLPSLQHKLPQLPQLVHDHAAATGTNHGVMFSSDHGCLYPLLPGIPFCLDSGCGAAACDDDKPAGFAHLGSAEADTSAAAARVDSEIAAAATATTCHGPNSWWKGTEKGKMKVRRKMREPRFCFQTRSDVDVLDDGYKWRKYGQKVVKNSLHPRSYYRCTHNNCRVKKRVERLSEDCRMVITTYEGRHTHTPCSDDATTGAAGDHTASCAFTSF
As for “CGTGTCGGTGTCTCATCTCTCTCTCTCTTCCCATCCGCCGCGGAGTCACCTAGTGCAG”, the binding signal is 8790 fluorescence intensity (a.u.).

As for “GGAGTTTGGTTGGTTGGTGGTGTTCTTGACGGGGCATGGACGGAGTCACCTAGTGCAG”, the binding signal was 31200 fluorescence intensity (a.u.).

Take “TCTCTCTCTCGTGCGTCACCTCCTCGCGTGCTCAGCGCCGCGGAGTCACCTAGTGCAG”: the binding signal is 8780 fluorescence intensity (a.u.). Then “CTCTCTTTTCCTTTTCTAATTTTAGATTTTATTTTATTTTCGGAGTCACCTAGTGCAG”, with 8600 fluorescence intensity (a.u.); and “ACTGTATATCGATGGCCCACTCGGCCCGACCCGTCCCGGCCGGAGTCACCTAGTGCAG”, with 10600 fluorescence intensity (a.u.).

“CCACACCACCGTCCCCTCGCTGCCTGCCTCCACCTCACCTCGGAGTCACCTAGTGCAG”: the binding signal was 8950 fluorescence intensity (a.u.).

As for “TCTTACTCTCTCCATCCCAAAATGTTTGACGCCGTTGACTCGGAGTCACCTAGTGCAG”, the binding signal is 13400 fluorescence intensity (a.u.).

As for “TTTGTTGGTGTTATGTTGACTTTTTTTTGGGAACATTACTCGGAGTCACCTAGTGCAG”, the binding signal was 17400 fluorescence intensity (a.u.).

For “GAGGTGGTGGTGGTGGTGGTGGATGGCGCCCTGCTTTGACCGGAGTCACCTAGTGCAG”, the binding signal was 23500 fluorescence intensity (a.u.). Then “TTGAGAGCTGGAGGCGCAGGCTGGGATCGGCGGAGCCATGCGGAGTCACCTAGTGCAG”, with 63200 fluorescence intensity (a.u.). Then “AAACGCTGTGGTGGGTGGTGGTGCGGATGGGGAGGTGTGGCGGAGTCACCTAGTGCAG”, with 14100 fluorescence intensity (a.u.); and “ATCTTCTATTCACGGCTTGCCATCTGTGCACTGTAATTTTCGGAGTCACCTAGTGCAG”, with 9850 fluorescence intensity (a.u.). Then “GGTTGGTGACGCGTTGTTGTTTGTTCCTCAAATTTGTTCTCGGAGTCACCTAGTGCAG”, with 16500 fluorescence intensity (a.u.); and “TTCTTTTCGCTAGTGATGTCTAGCGTTTCTTTTGACAAATCGGAGTCACCTAGTGCAG”, with 8560 fluorescence intensity (a.u.); and “TCCGTGTCCAATGTTTGACCATCCGTCTTATTTAAAAAAACGGAGTCACCTAGTGCAG”, with 8070 fluorescence intensity (a.u.).

Regarding “GAGGAAACATCTATCCCGGTCAAAGCCTGAGCATGTACACCGGAGTCACCTAGTGCAG”, the binding signal was 8210 fluorescence intensity (a.u.). Consider “AGGACACCTTAGCATTCAGCCATCTTATTTCTCTGTATTACGGAGTCACCTAGTGCAG”, for which the binding signal was 9420 fluorescence intensity (a.u.). Then “ATCCATTTCCAGCTTCGTCTTCATCTTGGCTTGGCGCGCTCGGAGTCACCTAGTGCAG”, with 17800 fluorescence intensity (a.u.); and “CTTGTGGCTTGTGCAATTCTGTTTCATCGAGTTTGTTAACCGGAGTCACCTAGTGCAG”, with 8830 fluorescence intensity (a.u.). With “TCCAGCTGCTTGCTTCTCTCTCTCTCTTCTCTTGAGCATCCGGAGTCACCTAGTGCAG”, the binding signal is 9650 fluorescence intensity (a.u.).

As for “AGGGCGCCGTCGTTCGTCATGCTGCTTCCGCCGCATCCTGCGGAGTCACCTAGTGCAG”, the binding signal was 9240 fluorescence intensity (a.u.). As to “GGGGTGGTTTTGGCTGAGCTGCTTGTGTCCTCTTCTTGCTCGGAGTCACCTAGTGCAG”, the binding signal is 18400 fluorescence intensity (a.u.). Then “GGGTGTGTGCGCATGTGTGTTTGTCGTGTATTAAAAAAAACGGAGTCACCTAGTGCAG”, with 9130 fluorescence intensity (a.u.); and “GCGGAGGAGGTGGTGGTGGTGGAGGAGGAGGAGGCCAAGGCGGAGTCACCTAGTGCAG”, with 19300 fluorescence intensity (a.u.); and “CATTTTTTTAGCTTGTTCTTCCTTGTGTCACAAACATTTCCGGAGTCACCTAGTGCAG”, with 11300 fluorescence intensity (a.u.). Turning to “ATGTGTGACTTGTCTTTTTAATTTTTTTTTTAATTTTTTTCGGAGTCACCTAGTGCAG”, the binding signal was 9610 fluorescence intensity (a.u.). Then “CACCATTGACTTTTTAGCATATGTTTGACCGTTCGTCTTACGGAGTCACCTAGTGCAG”, with 18200 fluorescence intensity (a.u.); and “ACACATAAACTTCTAACTTTTCCGTCACATCGTTCCAATTCGGAGTCACCTAGTGCAG”, with 8380 fluorescence intensity (a.u.); and “TGCTTCTTGGACATCGCATCATATTTAAGCATGTTTTCCTCGGAGTCACCTAGTGCAG”, with 10500 fluorescence intensity (a.u.). As to “ACTAGTGAAGTGTTGCCCGTTGGGTTTGGTGGAGTTTGAACGGAGTCACCTAGTGCAG”, the binding signal is 8200 fluorescence intensity (a.u.).

As for “CCCACATTTTTTCTTCTCACTTATATGTGGGTCCCATAATCGGAGTCACCTAGTGCAG”, the binding signal was 8640 fluorescence intensity (a.u.). Then “GCTCGCTTTCTCAGGTCTTTCTCTTCCCCGTATCCCCACTCGGAGTCACCTAGTGCAG”, with 10500 fluorescence intensity (a.u.). Then “GTCATACCACCTTACTTTTTACGTTTGAATCACCATTCTACGGAGTCACCTAGTGCAG”, with 10900 fluorescence intensity (a.u.). On to “GCGAGGTCGGGGAGGTGGGTGCACAGTGCCCTGCGAGATGCGGAGTCACCTAGTGCAG”, for which the binding signal is 8120 fluorescence intensity (a.u.). Then “TGCGTTTATTTATACCGTTGTCCTCGCGTACTGTTTTATTCGGAGTCACCTAGTGCAG”, with 19400 fluorescence intensity (a.u.). Then “GCATACATCTCTACTACCTGCATCTCCATCTCAAATCAAACGGAGTCACCTAGTGCAG”, with 10400 fluorescence intensity (a.u.). Then “GTTTTAATAATGTGTTTGTTTTGGGTTAAAAACCATACTACGGAGTCACCTAGTGCAG”, with 8340 fluorescence intensity (a.u.). In the case of “TGACTCTATTTTTTCCTTCGGTCTGCTGTCTGCACTCTGGCGGAGTCACCTAGTGCAG”, the binding signal is 11300 fluorescence intensity (a.u.). Then “GGGGAGGAGGAGGAGGAGGGTAGGGATGGGGAAGAGGAGTCGGAGTCACCTAGTGCAG”, with 8020 fluorescence intensity (a.u.); and “ATAGATGACGCCGTTAACTTTTTCTCACATGTTTAACCATCGGAGTCACCTAGTGCAG”, with 10200 fluorescence intensity (a.u.); and “TTAATAGATGACGCCGTTGATTTTTTCTCACATGTTTGACCGGAGTCACCTAGTGCAG”, with 11600 fluorescence intensity (a.u.).

As to “TTTAGACTTCTTCCAACTGGAATGCGTTTGACCCTAACCACGGAGTCACCTAGTGCAG”, the binding signal is 8180 fluorescence intensity (a.u.). “GATCATCTGTTCCACCCGCCACCCGCCACCCGCCACAATCCGGAGTCACCTAGTGCAG”: the binding signal is 13200 fluorescence intensity (a.u.).

The values above are taken from PMC7819943, “Rice protein-binding microarrays: a tool to detect cis-acting elements near promoter regions in rice”.
